From PubChem BioAssay (NCATS)
Results filed as inconclusive are left out. Entries that show only a call come without a potency. The source made the active and inactive calls. Calls come from the whole dose curve; as a rule, active = well fitted cell-killing curve with a large enough effect; inconclusive = small, poorly fitted or top-dose-only effect, or effect the other way; inactive = no such curve, though single readings can be large or run the other way.

Experiment: Quantitative High-Throughput drug screen in 47 multiple myeloma cell lines against the NCATS MIPE library collection: KMM1_JCRB cell viability assay (AID 1918960); note: nearly all actives have a fitted effect of over 30% in size
Conditions: KMM1 myeloma viability, CellTiter-Glo ATP luminescence, 48 h; series mostly up to 45.8 µM
Text: PI: Beverly A. Mock Ph.D.
Laboratory of Cancer Biology and Genetics,
Center for Cancer Research, National Cancer Institute,
National Institute of Health, Bethesda, Maryland
Drug resistance and disease progression are common in multiple myeloma (MM) patients, underscoring the need for new therapeutic combinations. […] We hypothesized that effective combinations would reduce MYC expression and enhance p16 activity. […] These preclinical data identify potentially useful drug combinations for evaluation in drug-resistant MM and reveal potential mechanisms of combined drug sensitivity.
Described herein is the primary MIPE qHTS used to cherrypick compounds. Validated compounds were then further tested for potential synergistic activiy.
[1] Peat TJ, Gaikwad SM, Dubois W, Gyabaah-Kessie N, Zhang S, Gorjifard S, Phyo Z, Andres M, Hughitt VK, Simpson RM, Miller MA, Girvin AT, Taylor A, Williams D, D'Antonio N, Zhang Y, Rajagopalan A, Flietner E, Wilson K, Zhang X, Shinn P, Klumpp-Thomas C, McKnight C, Itkin Z, Chen L, Kazandijian D, Zhang J, Michalowski AM, Simmons JK, Keats J, Thomas CJ, Mock BA. Drug combinations identified by high-throughput screening promote cell cycle transition and upregulate Smad pathways in myeloma. Cancer Lett. 2023 Aug 1;568:216284. doi: 10.1016/j.canlet.2023.216284. Epub 2023 Jun 24. PMID: 37356470; PMCID: PMC10408729.
SEQUENCE No. (e.g., 1, 2, 3, etc.); […] (e.g., Cells, Incubation, Reagent, etc.); VALUE and DESCRIPTION.
1; Cells; 5 uL; white, solid bottom 1536-well Greiner assay plate.
2; Compounds; 23 nL; Kalypsis pin tool (Wako USA) equipped with a 1536-well pin head to transfer to the assay plates.
3; Incubation; 48 hours; 37C incubation.
4; Reagent;5uL; CellTiter Glo (Promega).
5; Detector; 425V; Luminescence; Viewlux PerkinElmer.
NOTES (numbers refer to Sequence numbers above)
1. The cell-based screening methods employed in this study were like those previously published. Briefly, the corresponding myeloma cell lines were screened in 1,536-well plates with 500 cells, 5-uL per well for inhibition of cell viability (assessed by measuring ATP levels with CellTiterGlo).
2. NCATS MIPE 4.0 library of approved and investigational drugs were added using the Kalypsis pin tool. Wells treated with DMSO only for 100% viability and media only cells for 0% viability were used as controls.
3. The assay plates were covered and incubated for 48 hours in a 37C, 5% CO2 incubator with controlled humidity.
4. After 48 hours, CellTilter-GloTM luminescent substrate mix (Promega) reagent was added to the assay plate and plates we incubated for 5 min at room temperature.
5. Signal was measured as median relative luminescence units on a ViewLux (PerkinElmer) multiplate reader.
[1] Heske CM, Davis MI, Baumgart JT, Wilson K, Gormally MV, Chen L, Zhang X, Ceribelli M, Duveau DY, Guha R, Ferrer M, Arnaldez FI, Ji J, Tran HL, Zhang Y, Mendoza A, Helman LJ, Thomas CJ. Matrix Screen Identifies Synergistic Combination of PARP Inhibitors and Nicotinamide Phosphoribosyltransferase (NAMPT) Inhibitors in Ewing Sarcoma. Clin Cancer Res. 2017 Dec 1;23(23):7301-7311. doi: 10.1158/1078-0432.CCR-17-1121. Epub 2017 Sep 12. PMID: 28899971; PMCID: PMC6636827.
Potency is the fitted concentration of half-maximal effect.

Compound	Potency
Cc1ccc(Nc2cc(-c3cccc(N4C(=O)c5ccccc5C4=O)c3)ncn2)cc1NS(C)(=O)=O	18.7 µM (active)
CC[C@H]1OC(=O)[C@H](C)C(=O)[C@H](C)[C@@H](O[C@H]2O[C@H](C)C[C@H](N(C)C)[C@@H]2O)[C@](C)(OC)C[C@@H](C)C(=O)[C@H](C)[C@H]2N(CCCCn3cnc(-c4cccnc4)c3)C(=O)O[C@]12C	3.72 µM (active)
CO[C@H]1C=CO[C@@]2(C)Oc3c(C)c(O)c4c(O)c(c5c(c4c3C2=O)NC2(CCN(CC(C)C)CC2)N=5)=NC(=O)C(C)=CC=C[C@H](C)[C@H](O)[C@@H](C)[C@@H](O)[C@@H](C)[C@H](OC(C)=O)[C@H]1C	inactive
Cc1cccc(Nc2nc(-c3ccncc3)cs2)c1	23.5 µM (active)
CCS(=O)(=O)N1CC(CC#N)(n2cc(-c3ncnc4[nH]ccc34)cn2)C1	inactive
COCCCCC(=NOCCN)c1ccc(C(F)(F)F)cc1	inactive
CC1(C)S[C@H]2[C@H](NC(=O)[C@@H](N)c3ccc(O)cc3)C(=O)N2[C@@H]1C(=O)O	2.09 µM (active)
CC(=O)N(C)C1(c2ccccc2)CCN(CCC[C@]2(c3ccc(Cl)c(Cl)c3)CCCN(C(=O)c3ccccc3)C2)CC1	14.8 µM (active)
CC(C)n1cnc2c(NCCCCCCNC(=O)OC(C)(C)C)nc(NCCO)nc21	7.43 µM (active)
CC1CCC(C(=O)N(c2cc(C#CC(C)(C)C)sc2C(=O)O)C2CCC(O)CC2)CC1 (stereo not given)	inactive
O=C(NCc1ccccc1)c1csc(Nc2ccncn2)n1	9.35 µM (active)
Cc1c(O)cccc1C(=O)N[C@@H](CSc1ccccc1)[C@H](O)CN1C[C@H]2CCCC[C@@H]2C[C@@H]1C(=O)NC(C)(C)C	18.7 µM (active)
O=c1c(-c2ccc(O)cc2)coc2cc(O[C@@H]3O[C@H](CO)[C@H](O)[C@H](O)[C@H]3O)ccc12	inactive
CC[C@H]1OC(=O)[C@H](C)[C@@H](O[C@H]2C[C@@](C)(OC)[C@@H](O)[C@H](C)O2)[C@H](C)[C@@H](O[C@@H]2O[C@H](C)C[C@H](N(C)C)[C@@H]2O)[C@](C)(O)C[C@@H](C)CN(C)[C@H](C)[C@@H](O)[C@]1(C)O	inactive
CO[C@@H](C(=O)N1Cc2[nH]nc(NC(=O)c3ccc(N4CCN(C)CC4)cc3)c2C1)c1ccccc1	7.43 µM (active)
O=C(CCCCCCC(=O)Nc1ccccc1)NO	1.32 µM (active)
C[C@@H]1CCN(C(=O)CC#N)C[C@H]1N(C)c1ncnc2[nH]ccc12	inactive
CC=CCC(C)C(O)C1C(=O)NC(CC)C(=O)N(C)CC(=O)N(C)C(CC(C)C)C(=O)NC(C(C)C)C(=O)N(C)C(CC(C)C)C(=O)NC(C)C(=O)NC(C)C(=O)N(C)C(CC(C)C)C(=O)N(C)C(CC(C)C)C(=O)N(C)C(C(C)C)C(=O)N1C (stereo not given)	inactive
O=C(Nc1ccccc1Br)N[C@@H]1CCN(c2ccc(C(F)(F)F)cn2)C1	inactive
CCn1cc(C(=O)O)c(=O)c2ccc(C)nc21	inactive

Compound	Potency
O=C(NOCC(O)CO)c1cc(Br)c(F)c(F)c1Nc1ccc(I)cc1F (stereo not given)	inactive
CC1(C)O[C@H]2C[C@@H]3[C@H]4CCC5=CC(=O)C=C[C@]5(C)[C@@]4(F)[C@@H](O)C[C@]3(C)[C@]2(C(=O)CO)O1	inactive
CO[C@H]1C=CC=C(C)C(=O)NC2=CC(=O)C(NCCN(C)C)=C(C[C@@H](C)C[C@H](OC)[C@@H](O)[C@@H](C)C=C(C)[C@@H]1OC(N)=O)C2=O	0.0526 µM (active)
O=C1c2c(O)cc(O)cc2O[C@H](c2cc(O)c(O)c(O)c2)[C@H]1O	inactive
COc1ccc2c3c1OC1C[C@@H](O)C=C[C@@]31CCN(C)C2 (stereo not given in full)	inactive
O=C1C(Cl)=C(NCCN2CCOCC2)C(=O)c2ncccc21	3.32 µM (active)
Cc1ccn(-c2ccc(-c3ncco3)cc2)c(=O)c1-c1ccc2nc(N)ncc2c1	13.2 µM (active)
O=C1NC(=O)C(=Cc2ccc(-c3ccc(F)cc3)o2)S1	5.9 µM (active)
Cc1cnc(C(=O)O)c[n+]1[O-]	inactive
CC(C)(C)C(=O)Oc1ccc2c(c1)nc(NC(=O)c1cccc([N+](=O)[O-])c1)n2CCCO	inactive
CN(C)Cc1ccc(-c2nc3cccc4c3n2CCNC4=O)cc1	18.7 µM (active)
NS(=O)(=O)c1cccc2c1C(=O)c1cccc(O)c1C2=O	0.264 µM (active)
C[C@H](NC(=O)c1sccc1OCc1ccc(Cl)cc1)c1ccccc1	inactive
COc1ccc(-c2cc(=O)c3c(O)cc(O)cc3o2)cc1O	7.43 µM (active)
Cc1cc(OCCCc2c(C(=O)O)n(Cc3cccnc3)c3c(-c4c(COc5ccc(N6CCN([S+](C)(=O)[O-])CC6)cc5)nn(C)c4C)cccc23)cc(C)c1Cl	9.35 µM (active)
O=c1c(-c2ccc(O)cc2)coc2cc(O)ccc12	inactive
Cc1ccc(C(C)(O)c2nc3ccccc3s2)c(C)c1 (stereo not given)	inactive
NC[C@@H]1O[C@@H](O[C@H]2[C@@H](O)[C@H](O[C@@H]3[C@@H](O)[C@@H](N)C[C@H](N)[C@H]3O[C@H]3O[C@H](CN)[C@@H](O)[C@@H](O)[C@H]3N)O[C@H]2CO)[C@H](N)[C@@H](O)[C@@H]1O	inactive
CC(C)(C)Cn1c(N)nc2ccc(-c3[nH]c(C(C)(C)C)nc3-c3ccc(F)cc3)nc21	inactive
CC[C@@H]1C=C(C)C[C@H](C)C[C@H](OC)[C@H]2O[C@@](O)(C(=O)C(=O)N3CCCC[C@@H]3C(=O)O[C@H](C(C)=C[C@@H]3CC[C@H](Cl)[C@H](OC)C3)[C@H](C)[C@@H](O)CC1=O)[C@H](C)C[C@H]2OC	8.33 µM (active)
